Bioassay records as filed in PubChem.
Hits are enriched below; roughly 5.7% of the tested compounds scored in any of these assays.
Myeloid diff 2: compounds promoting myeloid differentiation | ER-HoxA9 myeloid progenitors, lysozyme-GFP differentiation, flow cytometry | calls only at 10 µM | hit rate 1% among 360,000 | AID 624256;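 active = normalized GFP-positive differentiation at or above the plate's own cutoff, the solvent-only control mean plus 3 SD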;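 note: cells exposed to compound for four days before flow analysis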
FAS TE block: inhibitors of human fatty acid synthase thioesterase domain; P49327; recombinant FAS-TE, OMFH fluorogenic substrate, fluorescence endpoint; inhibition, % at 15 µM; hit rate 0.67% among 360,000;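 active = compounds whose normalised, plate-corrected inhibition of enzyme fluorescence in the single-dose primary screen is 50% or more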;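 note: 0% = DMSO with enzyme and 100% = substrate without enzyme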
Target sequence (P49327 whole entry, looked up, the tested form may be a part): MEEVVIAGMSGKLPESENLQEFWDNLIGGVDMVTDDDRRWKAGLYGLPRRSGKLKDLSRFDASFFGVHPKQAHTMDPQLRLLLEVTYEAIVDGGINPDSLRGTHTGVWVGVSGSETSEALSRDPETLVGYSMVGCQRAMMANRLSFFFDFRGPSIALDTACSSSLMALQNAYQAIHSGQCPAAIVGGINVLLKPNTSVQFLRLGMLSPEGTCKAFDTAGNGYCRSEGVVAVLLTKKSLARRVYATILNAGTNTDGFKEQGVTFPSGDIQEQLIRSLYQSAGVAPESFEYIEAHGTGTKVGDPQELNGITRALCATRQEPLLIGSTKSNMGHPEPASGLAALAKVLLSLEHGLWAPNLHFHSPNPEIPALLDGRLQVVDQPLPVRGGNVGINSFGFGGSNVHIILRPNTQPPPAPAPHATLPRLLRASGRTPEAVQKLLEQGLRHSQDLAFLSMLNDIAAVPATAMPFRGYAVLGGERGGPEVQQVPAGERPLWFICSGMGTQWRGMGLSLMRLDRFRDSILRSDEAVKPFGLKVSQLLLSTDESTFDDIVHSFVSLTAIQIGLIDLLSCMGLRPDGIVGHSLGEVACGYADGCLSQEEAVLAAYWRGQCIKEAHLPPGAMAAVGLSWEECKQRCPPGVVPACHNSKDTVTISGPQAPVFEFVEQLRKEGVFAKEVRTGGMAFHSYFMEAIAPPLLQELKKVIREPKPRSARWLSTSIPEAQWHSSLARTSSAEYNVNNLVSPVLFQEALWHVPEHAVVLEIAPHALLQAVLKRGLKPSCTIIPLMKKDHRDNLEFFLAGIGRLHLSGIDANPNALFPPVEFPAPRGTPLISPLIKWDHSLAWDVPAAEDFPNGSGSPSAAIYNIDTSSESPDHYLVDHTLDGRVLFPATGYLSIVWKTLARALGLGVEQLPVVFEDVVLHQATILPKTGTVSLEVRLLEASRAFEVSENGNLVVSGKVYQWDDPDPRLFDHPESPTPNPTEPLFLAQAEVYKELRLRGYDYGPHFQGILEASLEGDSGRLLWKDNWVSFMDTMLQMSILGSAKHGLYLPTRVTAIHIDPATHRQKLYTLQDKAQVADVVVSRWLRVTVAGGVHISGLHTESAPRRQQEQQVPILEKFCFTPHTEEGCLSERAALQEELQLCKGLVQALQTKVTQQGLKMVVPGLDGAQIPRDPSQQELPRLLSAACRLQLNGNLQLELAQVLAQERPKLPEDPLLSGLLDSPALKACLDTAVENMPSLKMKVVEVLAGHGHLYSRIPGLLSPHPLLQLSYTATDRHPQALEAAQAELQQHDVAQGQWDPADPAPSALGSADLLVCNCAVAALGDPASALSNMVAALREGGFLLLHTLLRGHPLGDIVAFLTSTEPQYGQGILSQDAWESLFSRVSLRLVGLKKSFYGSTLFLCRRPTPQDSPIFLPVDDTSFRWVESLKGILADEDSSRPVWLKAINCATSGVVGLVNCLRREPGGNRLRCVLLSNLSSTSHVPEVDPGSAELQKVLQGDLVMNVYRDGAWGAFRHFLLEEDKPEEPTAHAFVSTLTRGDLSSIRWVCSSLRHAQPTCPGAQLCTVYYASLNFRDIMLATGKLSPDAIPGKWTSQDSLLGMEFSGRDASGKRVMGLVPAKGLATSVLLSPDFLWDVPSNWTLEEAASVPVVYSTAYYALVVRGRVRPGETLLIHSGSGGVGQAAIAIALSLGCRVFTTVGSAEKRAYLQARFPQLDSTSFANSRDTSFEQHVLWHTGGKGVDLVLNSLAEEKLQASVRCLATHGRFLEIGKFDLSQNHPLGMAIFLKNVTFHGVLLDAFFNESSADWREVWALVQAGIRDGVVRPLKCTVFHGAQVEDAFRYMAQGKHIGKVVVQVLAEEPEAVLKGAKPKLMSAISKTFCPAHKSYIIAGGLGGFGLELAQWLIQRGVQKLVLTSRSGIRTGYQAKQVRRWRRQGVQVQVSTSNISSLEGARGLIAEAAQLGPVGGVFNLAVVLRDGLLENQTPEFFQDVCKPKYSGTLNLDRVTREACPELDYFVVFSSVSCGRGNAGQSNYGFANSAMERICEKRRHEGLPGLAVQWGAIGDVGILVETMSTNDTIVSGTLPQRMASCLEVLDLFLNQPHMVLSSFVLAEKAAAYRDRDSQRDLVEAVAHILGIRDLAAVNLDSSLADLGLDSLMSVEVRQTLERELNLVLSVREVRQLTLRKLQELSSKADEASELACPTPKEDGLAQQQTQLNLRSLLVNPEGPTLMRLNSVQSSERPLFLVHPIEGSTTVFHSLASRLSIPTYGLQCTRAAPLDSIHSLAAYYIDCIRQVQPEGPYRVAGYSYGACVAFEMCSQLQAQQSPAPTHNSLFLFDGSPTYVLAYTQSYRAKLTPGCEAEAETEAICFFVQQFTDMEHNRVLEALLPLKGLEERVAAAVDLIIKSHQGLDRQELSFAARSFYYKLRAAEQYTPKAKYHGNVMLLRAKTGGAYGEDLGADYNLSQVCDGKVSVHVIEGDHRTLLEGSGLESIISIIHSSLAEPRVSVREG
MPTP inh: blocks calcium-induced mitochondrial swelling. isolated mouse mitochondria, Ca2+ swelling absorbance, 30 min. inhibition, % at 10 µM. hit rate 1.4% among 360,000;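 active = inhibition of 50% or more, scaled per plate between neutral and stimulator controls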;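 note: 0% = DMSO wells given calcium and 100% = 1 mM EGTA wells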
rCAG binder: binds r(CAG) RNA repeats; r(CAG) RNA repeat, TO-PRO-1 dye displacement fluorescence; inhibition, % at 3 µM; hit rate 1.3% among 370,000; AID 651821;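 active = inhibition above the plate cutoff, the mean of all test compounds on that plate plus 3 SD, cut at about 35% in these data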;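 note: 0% = DMSO alone and 100% = 100 µM mitoxantrone as full dye displacement; higher means more dye released from RNA so lower well fluorescence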
GRIN3A LBD mod: modulators (binders) of human NR3A ligand-binding domain; NR3A LBD differential scanning fluorimetry, Tm shift; 0% = protein alone, 100% = glycine-bound protein; Tm shift relative to glycine control, % at 25 µM; hit rate 2.5% among 340,000;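 active = melting temperature shift of at least 10% of the positive control shift, at one fixed dose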
* hit, by the source's call; i = inactive; ? = inconclusive; / = no result shown; + = active, no number.

SMILES	Myeloid diff 2	FAS TE block	MPTP inh	rCAG binder	GRIN3A LBD mod
N#CC1=C(SCC(N)=O)NC2=C(C(=O)c3ccccc32)C1c1ccc(Cl)cc1 (stereo not given)	i	7	2	21	18*
Cc1cc(C(=O)Nc2ccc(S(=O)(=O)Nc3onc(C)c3C)cc2)cs1	i	-12	-2	10	0
CC1=CN(S(=O)(=O)c2ccc(C)cc2)C[C@@H]2c3ccccc3N(S(=O)(=O)c3ccc(C)cc3)[C@H]12	i	30	0	7	17*
Nc1ccn([C@@H]2O[C@H](C(=O)N[C@H](Cc3ccccc3)C(=O)N[C@H]3CCCCNC3=O)[C@@H](O)[C@H]2O)c(=O)n1	/	/	/	2	/
COC(=O)c1ccc2c(=O)n(-c3ccc(OC)cc3)c(=S)[nH]c2c1	+	-3	0	1	1
O=C(NCC1COCCO1)C1CCN(S(=O)(=O)c2ccc(Br)s2)CC1 (stereo not given)	/	/	/	2	/
CCOc1ccc(N2C(=O)CS/C2=C(\C(Cl)=C(Cl)Cl)[N+](=O)[O-])cc1	+	4	2	/	-1
CCCCN1C(=O)C(=O)N(c2ccccc2)C1=S	i	-6	0	0	1
O=C(Nc1ccc(NS(=O)(=O)c2ccccc2)cc1)c1ccccc1Cl	i	4	0	6	35*
CCOC(=O)NC(NC(=S)Nc1ccc(OCC)cc1)C(Cl)(Cl)Cl (stereo not given)	i	-13	8	1	-4
COc1ccc(-n2nc(C(=O)NCC(=O)NC(C)C)c3ccccc3c2=O)cc1	+	1	0	1	1
CSc1cc(C)n(-c2ccccc2)c(=S)c1C(C)=O	i	3	0	-4	12*
CN(C)c1ccc(N=Nc2ccc(S(N)(=O)=O)cc2)cc1	i	-3	-1	15	-4
C=CC[n+]1ccn(-c2nc3ccccc3nc2[N-]S(=O)(=O)c2cccs2)c1	+	-4	3	5	-2
O=C(NNC(=O)c1ccccc1OCc1ccc(F)cc1)c1ccccc1O	?	26	0	24	23*
CN(CCOc1ccc(Cl)cc1)C(=O)CNS(=O)(=O)c1ccc(N(C)C)c([N+](=O)[O-])c1	i	21	-4	2	-9
COc1ccc(NC(=S)Nc2ccc(N)c([N+](=O)[O-])c2)cc1	i	2	2	3	12*
CC(=O)Nc1ccc(-c2nc3cc(Cl)ccc3o2)cc1	i	1	2	0	6
CCCCCC(=O)Nc1cccc(C2=NOC3(C2)C[C@H](C(N)=O)N(C(=O)[C@H]2CCC(=O)N2)C3)c1 (stereo not given in full)	i	-5	0	1	12*
COc1ccc(CN(C)S(=O)(=O)c2c(C)noc2C)cc1OC	i	1	0	0	0
O=C(Nc1ccc(NC(=O)c2ccccc2F)cc1)c1cccs1	i	-4	-1	5	22*
CC1=Nc2ccccc2/C1=C\c1nc(-c2ccc(C(F)(F)F)cc2)oc1O	+	-72	5	13	27*
O=C(CO)N/N=C/c1ccccc1F	i	-7	0	36*	1
O=C(CSc1nc2ccccc2s1)Nc1ccc2c(c1)oc1ccccc12	i	13	16	13	39*
O=c1cc(-c2ccccc2F)oc2ccccc12	i	-2	0	3	1
SMILES	Myeloid diff 2	FAS TE block	MPTP inh	rCAG binder	GRIN3A LBD mod
O=C(Cc1nc2ccccc2[nH]c1=O)c1ccccc1	+	-25	0	-1	0
O=C1NC(=Nc2cccc(O)c2)S/C1=C\c1cccnc1	i	-2	1	5	8
Cc1ccc(CN=c2c([N+](=O)[O-])nn(-c3ccc4c(c3)OCCO4)n2O)cc1	i	21	2	-3	13*
O=C(Cn1c2ccccc2c2nc3n(c(=O)c21)CCS3)Nc1ccccc1C(F)(F)F	i	-3	1	-1	3
COC(=O)Cn1c(=NC(=O)c2sc3ccccc3c2Cl)sc2cc(S(N)(=O)=O)ccc21	i	4	-2	-2	13*
COc1cccc(-c2nc3c(c(=O)[nH]c(=O)n3Cc3ccccc3)n2CCO)c1OC(F)F	i	-3	0	4	-1
COc1ccc(NC(=O)COc2ccc(-n3cnnn3)cc2)cc1OC	i	-7	-1	1	11*
CSCCC(C(=O)NC(C)(C)C)n1c(-c2ccc(C)cc2)nc2ccccc21 (stereo not given)	i	/	1	4	/
Cc1cn(S(=O)(=O)c2cc(Br)ccc2Br)cn1	i	-5	0	2	10*
C=CCn1c(N)cc(=O)nc1SC(C)C(=O)Nc1ccc(C(=O)OCC)cc1 (stereo not given)	i	-9	0	3	15*
Cc1c(Cl)cccc1NC(=O)CCN1C(=O)C2CC=CCC2C1=O (stereo not given)	i	-4	-1	-3	11*
NC(N)=NS(=O)(=O)c1ccc(N/C=C\C(=O)c2ccncc2)cc1	i	-5	-1	1	244*
CC(C)[C@H](NC(=O)CC1CCCC1)C(=O)N1CCC[C@H]1C(=O)NCc1ccccc1	/	/	/	1	/
COc1cccc(COC(=O)c2nn(-c3ccccc3)nc2N)c1	i	-9	0	8	0
CC1CCCN(CC(=O)Nc2ccc(S(=O)(=O)N3CCCC3)cc2)C1 (stereo not given)	+	-2	1	-3	-1
COc1ccc(CCn2ccc(O)c(Cc3ccc(Cl)cc3)c2=O)cc1OC	+	-7	1	2	2
Cc1ccc(S(=O)(=O)c2nnn3c2nc(NC2CCN(Cc4ccccc4)CC2)c2ccccc23)cc1C	?	86*	-1	/	8
CN1CCN(C(=O)c2cccc(-c3cccc4nccn34)c2)CC1	i	-10	1	2	/
CC(C)(C)c1ccc(OCC(=O)N/N=C/c2cc(Br)ccc2OC(=O)c2ccco2)cc1	i	22	-5	3	23*
c1ccc(CSc2ccc3nnc(-c4cccnc4)n3n2)cc1	i	3	-1	-3	14*
Cc1cccc(NC(=O)c2cc3ccccc3o2)c1	i	4	11	3	-1
Cc1cc(C)c(C)c(N=Nc2nc3ccccc3n2C)c1C	i	36	1	-1	19*
Cc1cccc(COCCN2CCN(S(=O)(=O)c3ccccc3)CCC2=O)c1	+	-6	-1	-6	2
CCCC#C/C(CCC)=C1\c2ccccc2C(=O)N1c1ccccc1	/	/	/	7	/
CCOC(=O)N1CCN(C(=O)C[C@H]2C[C@@]3(C(=O)OC)C(=C[C@H](C(C)C)O[C@@H]3C3CC3)N(Cc3ccc(Cl)cc3Cl)C2=O)CC1	/	/	/	4	/
CCOC(=O)[C@]12CCCCC/C=C\1N(CCc1ccc(Cl)cc1)C(=O)[C@H]2CC(=O)NCc1cccc2ccccc12	/	/	/	7	/
